# In the supplement of paper PMC13380429:
# Counter-ions that a name gives are not always drawn.
# Key:
# [1] = tested on: Vero E6 infected with SARS-CoV-2; experiment: morphology score (similarity to uninfected cells); higher = more like uninfected cells; settings: 24 h
# [2] = tested on: Vero E6 infected with SARS-CoV-2; experiment: SARS-CoV-2 infection rate relative to infected DMSO; higher = more infection, active = 60 or less; settings: 24 h
Compound,morphology score [1],SARS-CoV-2 infection rate [2]
O=C(c1cn(Cc2cncn2Cc2ccc(Br)cc2)cc1-c1cccc2ccccc12)N1CCOCC1 (0.833333 µM),0.342,94.5% (inactive)
CCCCc1ccc(O)cc1O [rucinol] (10 µM),-0.0981,99% (inactive)
CCC1(c2ccccc2)C(=O)NCNC1=O [primidone] (10 µM),0.097,102% (inactive)
CCN(CC)CCNC(=O)c1ccccc1I (10 µM),0.221,91% (inactive)
CC(=O)Nc1ccc(NC(=S)NC(=O)c2ccc(C(C)(C)C)cc2)cc1 [tenovin-1] (10 µM),-0.0316,109% (inactive)
CCC(C/C=C/c1ccccc1)(c1ccccc1)N(C)CC1CC1 (stereo not given) [igmesine] (10 µM),0.316,97.5% (inactive)
C[C@H](/C=C/[C@H](C)C(C)(C)O)[C@H]1CC[C@H]2/C(=C/C=C3C[C@@H](O)C[C@H](O)C3)CCC[C@]12C [paricalcitol] (10 µM),0.0995,104% (inactive)
Cc1ccc(/C=C2\CNC/C(=C\c3ccc(C)cc3)C2=O)cc1 (0.833333 µM),0.168,93% (inactive)
CC/C(=C(\c1ccc(O)cc1)c1ccc(OCCNC)cc1)c1ccccc1 [Endoxifen HCl] (10 µM),0.817,26% (active)
c1cnc(SCc2cccnc2)nc1 [tasuldine] (10 µM),0.175,99.5% (inactive)
CNC(=O)[C@H](Cc1ccccc1)NC(=O)[C@H](CC(C)C)[C@H](CSc1cccs1)C(=O)NO [batimastat] (10 µM),0.0292,104% (inactive)
CC(C)(CO)CCCCCCC(C)(C)CO [gemcadiol] (10 µM),0.124,98.5% (inactive)
CC(C)(O)CNc1nc(Nc2ccnc(C(F)(F)F)c2)nc(-c2cccc(C(F)(F)F)n2)n1 [enasidenib] (10 µM),0.237,100% (inactive)
CN(C)C(=O)N[C@H]1CC[C@H](CCN2CCN(c3cccc(Cl)c3Cl)CC2)CC1 [cariprazine] (10 µM),-0.0979,113% (inactive)
O=C(NCC1CCOCC1)c1cnc(Nc2ccc(Cl)cc2Cl)nc1C(F)(F)F (10 µM),0.326,96% (inactive)
CNC[C@H](O)[C@@H](O)[C@H](O)[C@H](O)CO [meglumine] (10 µM),-0.00131,104% (inactive)
N#Cc1cnc2c(Cl)cc(NCc3cn(CCN4CCCCCC4)nn3)cc2c1Nc1ccc(F)c(Cl)c1 [cot-inhibitor-1] (10 µM),0.16,104% (inactive)
O=c1[nH]cc(F)c(=O)[nH]1 [5-fluorouracil] (0.833333 µM),0.0377,102% (inactive)
CCCCN1CCCCC1C(=O)Nc1c(C)cccc1C (stereo not given) [bupivacaine] (10 µM),0.0282,110% (inactive)
CN(C)CCCSc1ccccc1NC(=O)/C=C/c1ccccc1 [cinanserin] (10 µM),0.164,92% (inactive)

Compound,morphology score [1],SARS-CoV-2 infection rate [2]
Nc1ccc(C(=O)O)cc1 [potassium-p-aminobenzoate] (10 µM),-0.112,108% (inactive)
COc1ccc(-c2cc(C(F)F)nn2-c2ccc(S(N)(=O)=O)cc2)cc1F [deracoxib] (10 µM),0.112,112% (inactive)
CC[C@@H](CO)NC(=O)[C@@H]1C=C2c3cccc4c3c(cn4C)C[C@H]2N(C)C1 [methysergide] (10 µM),0.0741,110% (inactive)
O=S(=O)(c1ccccc1)N(CC(F)(F)F)c1ccc(C(O)(C(F)(F)F)C(F)(F)F)cc1 (10 µM),0.0275,104% (inactive)
CS(=O)(=O)c1cc(F)cc2c3c(n(Cc4ccc(Cl)cc4)c12)[C@@H](CC(=O)O)CC3 [laropiprant] (10 µM),0.0115,106% (inactive)
CC(=O)c1c(C)c2cnc(Nc3ccc(N4CCNCC4)cn3)nc2n(C2CCCC2)c1=O [palbociclib] (10 µM),0.0925,108% (inactive)
CS(=O)(=O)CCNCc1ccc(-c2ccc3ncnc(Nc4ccc(OCc5cccc(F)c5)c(Cl)c4)c3c2)o1 [lapatinib] (10 µM),-0.279,111% (inactive)
Fc1cc(-c2cccc3ncc(-c4cnn(C5CCNCC5)c4)nc23)cc(F)c1CN1CCOCC1 (0.833333 µM),0.0457,116% (inactive)
O=C(Nc1ccncc1)C(=O)c1cn(Cc2ccc(Cl)cc2)c2ccccc12 [indibulin] (0.833333 µM),-0.246,124% (inactive)
N=C(N)c1ccc(N2CCN(C3CCN(CC(=O)O)CC3)CC2)cc1 (10 µM),-0.0825,106% (inactive)
CCNC(=O)/C=C/c1cccc(Br)c1 [cinromide] (10 µM),0.135,96% (inactive)
CCCC(C(=O)OCCN(CC)CC)(c1ccccc1)c1ccccc1 [proadifen] (10 µM),0.323,89.5% (inactive)
CC(C)[C@H]1CC[C@H](C(=O)N[C@H](Cc2ccccc2)C(=O)O)CC1 [nateglinide] (10 µM),0.0232,94.5% (inactive)
c1ccc(CN(CC2=NCCN2)c2ccccc2)cc1 [antazoline] (10 µM),-0.22,112% (inactive)
O=C(O[C@@H]1Cc2c(O)cc(O)cc2O[C@@H]1c1ccc(O)c(O)c1)c1cc(O)c(O)c(O)c1 [epicatechin-gallate-(-)] (10 µM),0.106,100% (inactive)
COc1ccc(Cc2nccc3cc(OC)c(OC)cc23)cc1OC [papaverine] (10 µM),0.169,105% (inactive)
OC[C@@H](O)[C@H]1O[C@@H]2O[C@H](C(Cl)(Cl)Cl)O[C@@H]2[C@H]1O [chloralose] (10 µM),0.162,103% (inactive)
CCc1cc(-c2[nH]nc(C)c2-c2ccc3c(c2)OCCO3)c(O)cc1O (0.833333 µM),0.075,114% (inactive)
Nc1nc(N)c2nc(-c3cccc(O)c3)cnc2n1 (10 µM),0.242,101% (inactive)
c1ccc(C2CC2)c(OCC2=NCCN2)c1 [cirazoline] (10 µM),0.0206,102% (inactive)

Compound,morphology score [1],SARS-CoV-2 infection rate [2]
N#Cc1ccc(-c2csc(NN=C3CCCC3)n2)cc1 [remodelin] (10 µM),0.0343,100% (inactive)
C[C@@H]1C[C@H]2[C@@H]3CCC4=CC(=O)C=C[C@]4(C)[C@@]3(F)[C@@H](O)C[C@]2(C)[C@H]1C(=O)CO [desoximetasone] (10 µM),0.067,91% (inactive)
"COc1ccc2c(c1OC)C(=O)O[C@@H]2[C@H]1c2cc3c(cc2CCN1C)OCO3 [hydrastine-(1R,9S)] (10 µM)",-0.0178,108% (inactive)
CCN(CC)C(=O)c1ccc(C2=CC3(CCNCC3)Oc3cccc(O)c32)cc1 (10 µM),0.006,122% (inactive)
CNCCc1cnc[nH]1 [N-alpha-methylhistamine-dihydrochloride] (10 µM),-0.0409,110% (inactive)
C[C@@]12C[C@@]3(O)O[C@@H](O1)[C@]1(COC(=O)c4ccccc4)[C@H]3C[C@@]12O[C@@H]1O[C@H](CO)[C@@H](O)[C@H](O)[C@H]1O [paeoniflorin] (10 µM),0.192,92.5% (inactive)
O/N=C/c1cc[n+](COC[n+]2ccc(/C=N/O)cc2)cc1 [obidoxime] (10 µM),-0.0437,108% (inactive)
O=S(=O)(N[C@H](CO)C(C(F)(F)F)C(F)(F)F)c1ccc(Cl)s1 [begacestat] (10 µM),0.00774,98% (inactive)
CN1c2ccccc2C(NCCCCCCC(=O)O)c2ccc(Cl)cc2S1(=O)=O (stereo not given) [tianeptine] (10 µM),0.237,104% (inactive)
CCNC(=O)[C@@H]1CCCN1C(=O)[C@H](CCCNC(=N)N)NC(=O)[C@H](CC(C)C)NC(=O)[C@@H](CC(C)C)NC(=O)[C@H](Cc1ccc(O)cc1)NC(=O)[C@H](CO)NC(=O)[C@H](Cc1c[nH]c2ccccc12)NC(=O)[C@H](Cc1c[nH]cn1)NC(=O)[C@@H]1CCC(=O)N1 [leuprolide] (10 µM),-0.258,118% (inactive)
COCCN1CCC(C(=O)NO)(S(=O)(=O)c2ccc(Oc3ccc(OC(F)(F)F)cc3)cc2)CC1 (10 µM),0.0474,110% (inactive)
COc1ccc2nc3c(c(N)c2c1)CCCC3 [7-methoxytacrine] (10 µM),0.597,64.5% (inactive)
O=C1N=C2SCCN2C(=O)C1Cc1ccc(Cl)cc1 (stereo not given) [nuclomedone] (10 µM),0.238,99% (inactive)
Nc1ccn([C@@H]2CS[C@H](CO)O2)c(=O)n1 [lamivudine] (10 µM),-0.00863,102% (inactive)
Cc1cc(/C=C/C#N)cc(C)c1Nc1ccnc(Nc2ccc(C#N)cc2)n1 [rilpivirine] (0.833333 µM),0.136,111% (inactive)
[O-][n+]1ccccc1[S-].[O-][n+]1ccccc1[S-].[Zn+2] [pyrithione-zinc] (10 µM),0.0399,91.5% (inactive)
CO[C@H]1/C=C/O[C@@]2(C)Oc3c(C)c(O)c4c(O)c(c(/C=N/N5CCN(C)CC5)c(O)c4c3C2=O)NC(=O)/C(C)=C\C=C\[C@H](C)[C@H](O)[C@@H](C)[C@@H](O)[C@@H](C)[C@H](OC(C)=O)[C@@H]1C [rifampin] (0.833333 µM),-0.0289,112% (inactive)
O=C(Nc1ccccc1)c1cc([N+](=O)[O-])ccc1Cl (10 µM),0.103,94.5% (inactive)
CCC(=N\O)/C(C)=C/c1ccc(F)cc1 (10 µM),0.0411,110% (inactive)
CC[C@H]1OC(=O)[C@H](C)[C@@H](O[C@H]2C[C@@](C)(OC)[C@@H](O)[C@H](C)O2)[C@H](C)[C@@H](O[C@@H]2O[C@H](C)C[C@H](N(C)C)[C@H]2O)[C@](C)(O)C[C@@H](C)CN(C)[C@H](C)[C@@H](O)[C@]1(C)O [azithromycin] (10 µM),0.236,98.5% (inactive)
